Screens (PubChem)
ADAM17 inh: ADAM17 inhibitors, primary screen, biochemical, QFRET; recombinant ADAM17, EDANS/DABCYL FRET peptide cleavage; inhibition, % at 6.95 µM; 370,000 compounds, 0.83% hits; AID 720648, 2013;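 active = inhibition above the mean of compounds lying between control limits plus 3 SD, set per campaign, cut at about 8.5% in these data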
Target sequence (P78536 215-824 limits assumed): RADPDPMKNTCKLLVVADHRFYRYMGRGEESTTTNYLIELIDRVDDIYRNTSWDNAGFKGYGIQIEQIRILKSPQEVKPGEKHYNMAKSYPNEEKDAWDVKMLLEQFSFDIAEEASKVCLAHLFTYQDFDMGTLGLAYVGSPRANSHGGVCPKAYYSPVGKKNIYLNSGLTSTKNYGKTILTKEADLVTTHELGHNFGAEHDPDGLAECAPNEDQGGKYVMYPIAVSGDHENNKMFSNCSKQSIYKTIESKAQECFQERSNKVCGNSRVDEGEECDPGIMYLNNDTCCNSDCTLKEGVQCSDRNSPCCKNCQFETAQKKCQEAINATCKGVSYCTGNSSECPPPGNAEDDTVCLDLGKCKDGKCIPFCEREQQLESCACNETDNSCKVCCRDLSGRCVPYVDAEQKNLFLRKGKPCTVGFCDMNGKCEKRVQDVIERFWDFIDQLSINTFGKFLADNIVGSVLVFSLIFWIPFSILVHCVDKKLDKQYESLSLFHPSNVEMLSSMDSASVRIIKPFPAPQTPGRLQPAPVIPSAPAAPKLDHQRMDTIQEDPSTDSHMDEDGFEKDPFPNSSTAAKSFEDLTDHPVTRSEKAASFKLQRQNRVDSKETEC
NRP1-CendR mod: modulators of CendR peptide binding to NRP-1, primary screen, biochemical, fluorescence polarization, uHTS. Neuropilin-1 (Homo sapiens), O14786. FAM-RPARPAR peptide binding to NRP-1. inhibition, % at 25 µM. 360,000 compounds, 0.85% hits;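 active = inhibition or corrected inhibition above about 18%, plus a signal ratio from 0.5 to 1.5, limit read from the data, passing the limit was not always enough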
proKLK7 act: proKLK7 zymogen activators, primary screen, biochemical, fluorescence intensity. Kallikrein-7 (Homo sapiens), P49862. purified proKLK7, EDANS-DABCYL substrate fluorescence; 100% is mature enzyme control, 0% vehicle. activation, % at 7 µM. 370,000 compounds, 0.9% hits. AID 652039, 2013;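 active = activation above the mean of all tested compounds plus 3 SD, computed per campaign excluding outliers beyond control limits, cut at about 13% in these data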
sPLA2-III inh: human group III sPLA2 inhibitors, primary screen, biochemical, QFRET, BODIPY PC-A2 liposome substrate; 370,000 compounds, 0.56% hits; inhibition, % at 12.2 µM; QFRET BODIPY PC-A2 liposome hydrolysis, fluorescence; Group 3 secretory phospholipase A2 (Homo sapiens), Q9NZ20; AID 743126, 2013;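 active = inhibition above mean plus 3 SD of compounds lying within the high and low control bounds, cut at about 19% in these data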
ADAM10 inh: human ADAM10 inhibitors, primary screen, biochemical, QFRET, HTS. AID 720582, 2013. recombinant ADAM10, EDANS/DABCYL FRET peptide cleavage, 3 h. Disintegrin and metalloproteinase domain-containing protein 10 (Homo sapiens), O14672. 370,000 compounds, 0.62% hits. inhibition, % at 7 µM;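 active = inhibition above a per-campaign cutoff equal to the mean of compounds falling between control-based bounds plus 3 SD, cut at about 20% in these data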
hGIII sPLA2 conf: human group III sPLA2 inhibitors, confirmation, biochemical, QFRET, triplicate; shares compounds with sPLA2-III inh; recombinant hGIII-sPLA2, BODIPY PC-A2 QFRET fluorescence; inhibition, % at 12.2 µM; 2,000 compounds, 34% hits; AID 743280, 2014;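 active = mean inhibition across triplicates above the hit cutoff set in the earlier primary screen, cut at about 19% in these data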
BODIPY interf: 535nm fluorescence optical interference, confirmation, artefact control for HGIII-sPLA2 inhibitor project, biochemical, QFRET | shares compounds with sPLA2-III inh | BODIPY FL product fluorescence interference | inhibition, % at 12.2 µM | 2,000 compounds, 8.5% hits | AID 743282, 2014;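 active = average inhibition above the solvent-only control mean plus 3 SD, cut at about 6% in these data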
535nm interf DR: 535nm fluorescence optical interference, dose response, artefact control for HGIII-sPLA2 inhibitor project, biochemical, QFRET; shares compounds with sPLA2-III inh; BODIPY FL product fluorescence interference, cell-free; IC50, µM; 240 tested, under 10 active; AID 743455, 2014;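 active = IC50 at or below 10 µM; inactive = IC50 above 10 µM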
Numbers stand for hits; n = inactive; x = no result shown. This is a sample that favours compounds with a hit; in the whole collection about 3.4% have one here.

SMILES	ADAM17 inh	NRP1-CendR mod	proKLK7 act	sPLA2-III inh	ADAM10 inh	hGIII sPLA2 conf	BODIPY interf	others
CCN1C(=O)c2cccc3c(S(=O)(=O)NCc4ccco4)ccc1c23	n	n	n	n	n	x	x
Cc1cc(C)c(O)c(C(=O)CC2CC(=O)NC(=O)C2)c1	n	x	n	n	n	x	x
CC(=O)c1ccc(-n2c(-c3cc(-c4ccsc4)n[nH]3)n[nH]c2=S)cc1	n	n	n	n	n	x	x
COc1cccc(OCC(C)CN2CCC(C(O)(c3ccccc3)c3ccccc3)CC2)c1 (centres undefined)	n	x	n	n	n	x	x
CCC(C)(NC(=O)c1ccccc1)C(=O)O (centres undefined)	n	n	n	22.7	n	n	n
CCc1cccc2c(C(C)c3ccccc3O)c[nH]c12 (centres undefined)	n	x	n	n	n	x	x
CN(c1ccccc1)c1cc(=O)[nH]c(=O)[nH]1	n	n	n	28	n	n	n
O=C(Nc1cccc(NC(=O)c2ccccc2Cl)c1)c1ccco1	n	n	n	n	n	x	x
Cc1ccc2[nH]c(-c3cccc(N)c3)cc2c1	n	n	n	25	n	n	n
CC(Cc1ccccn1)NC(=O)c1ccc(OC2CCN(Cc3ccccn3)CC2)cc1 (centres undefined)	n	n	n	n	n	x	x
O=C(Nc1ccncc1)c1sc2ccccc2c1Cl	n	n	n	n	n	x	x
COc1ccc(/C=C/C(=O)c2ccoc2)cc1	n	n	n	n	n	x	x
O=C(NCc1ccccc1)[C@@H]1CCCN1C(=O)[C@H]1CCCN1C(=O)c1ccc(Cl)cc1	n	x	n	21	n	n	n
CC(N)c1csc(Nc2nncc3ccccc23)n1 (centres undefined)	n	n	n	23.5	n	n	n
COc1cc2c(cc1OC)C1(C)N(CC2)C(C(C)=O)=NN1c1ccc(Cl)cc1 (centres undefined)	n	n	n	20	n	n	n
S=c1[nH]cc(Cc2ccccc2)s1	n	n	n	38	n	27	n
Nc1[nH]nc2nnc(-c3c(-c4ccccc4)nn4ccccc34)cc12	n	x	x	22	n	n	n
Clc1ccc([C@H]2OC[C@@]3(CNCc4ccccn4)CS[C@H](c4ccc(Cl)cc4)N23)cc1	n	x	n	n	n	x	x
O=C(NNC(=S)Nc1ccc(Br)cc1)c1ccccc1Br	n	n	n	34.9	n	26.4	8.2
COc1cc(OC)nc(NC(=O)C(C)C)n1	n	n	n	20	n	n	n
O=C(N/N=C/c1ccc(O)c(O)c1O)/C(=C/c1ccc([N+](=O)[O-])cc1)NC(=O)c1ccccc1	n	n	n	24.6	n	28.7	6.1
CC(C)Cc1nnc(NC(=O)c2cccc(S(=O)(=O)N3CCOCC3)c2)s1	n	n	n	n	n	x	x
COC(=O)[C@@]12CCCCC3=C1N(CCC3)C(=O)[C@H]2CC(=O)NCc1ccccc1	n	x	n	n	n	x	x
NCCCCCNC(=O)c1[nH]cnc1C(=O)N[C@@H](Cc1ccccc1)C(=O)OCc1ccccc1	n	n	n	n	n	x	x
CC1CC(O)(CC(O)(c2ccccc2)c2ccccc2)C(C)CN1C (centres undefined)	n	n	n	19.3	n	n	n
SMILES	ADAM17 inh	NRP1-CendR mod	proKLK7 act	sPLA2-III inh	ADAM10 inh	hGIII sPLA2 conf	BODIPY interf	others
Cc1ccc(NC(=S)NNC(=O)CSc2nc3ccccc3c(=O)n2-c2ccc(Cl)cc2)cc1	n	x	n	29.1	n	24.4	n
CCC(=O)NC(c1cc(Cl)c2cccnc2c1O)C(C)C (centres undefined)	n	n	n	n	n	x	x
CCn1c(-c2cccn(Cc3ccc(Cl)cc3Cl)c2=O)n[nH]c1=S	n	n	n	21	n	33	n	535nm interf DR=n
CN1C(=O)C[C@@](C#N)(C(=O)N2CCCC2)[C@H]1c1ccccc1	n	x	n	n	n	x	x
COc1cccc(CCNC(=O)CCc2nc(-c3ccccc3F)no2)c1	n	x	n	n	n	x	x
Cc1cc(=O)n2[nH]c(=O)c(N=Nc3ccccc3)c2[nH]1	n	n	n	n	n	x	x
C=CCC[C@H](Cc1ccc(F)cc1)C(=O)OC[C@@H](C)NC(=O)[C@@H](CC=C)CC(=O)N[C@H](CO)Cc1ccccc1	n	n	n	n	n	x	x
CCCNC(=O)c1cc2c(c(-c3cccc(-c4ccc(F)cc4)c3)n1)[C@@H](CCO)N(S(=O)C(C)(C)C)C2 (some centres undefined)	n	n	n	n	n	x	x
Cc1nc2cc(C(=O)N3CCN(C(=O)C(C)(C)C)CC3)ccc2n1C1CCCC1	n	x	n	n	n	x	x
Cn1cc(/C=C2\SC(=S)N(N3CCOCC3)C2=O)c2ccccc21	n	n	n	21	n	n	n
O=Cc1cn(-c2ccccc2)nc1-c1cc2c(ccc3ccccc32)oc1=O	n	n	n	n	n	x	x
C=CCNC(=O)COc1cc(C)ccc1C	n	n	n	20	n	n	n
O=C(NNC(=S)Nc1ccccc1Cl)c1ccccc1Br	n	n	n	22.4	n	25.9	n
Cc1cccc(NC(=S)NNC(=O)c2ccc(O)cc2O)c1C	n	n	n	41.6	n	33.5	n	535nm interf DR=n
COC(=O)N[C@@H]1C[C@H]2[C@@H]3CC[C@H]4C[C@@H](OC)CC[C@]4(C)[C@H]3CC[C@@]12C	n	n	n	n	n	x	x
CCCn1nnc(NC(=O)c2ccc(OCC)c(Cl)c2)n1	n	n	n	24	n	n	n
CCn1c(-c2ccc(Cl)cc2)n[nH]c1=S	n	n	n	n	n	x	x
O=C(NCCc1cccs1)C1CC(c2cccc([N+](=O)[O-])c2)=NO1 (centres undefined)	n	n	n	n	n	x	x
CC(=O)c1c(C)[nH]c(-c2ccccc2)c1C	n	n	n	28	n	n	n
CCc1ccc(S(=O)(=O)NCc2csc(C)n2)s1	n	n	n	22	n	n	n
CC(=O)c1cc(CN2C(=O)CCC2=O)cs1	n	n	n	20.3	n	n	n
